The campaign covered roughly 310,000 compounds. About 14,000 (4.5%) showed an effect of 50% or more. The effect is printed as a negative number. Shown is part of a subset that was picked to be rich in strong results.
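Further: peak tail current of the secondary pulse compared with the same well before compound.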

Sequence of human ether-à-go-go-related gene (hERG) potassium channel (Q12809 whole entry, looked up): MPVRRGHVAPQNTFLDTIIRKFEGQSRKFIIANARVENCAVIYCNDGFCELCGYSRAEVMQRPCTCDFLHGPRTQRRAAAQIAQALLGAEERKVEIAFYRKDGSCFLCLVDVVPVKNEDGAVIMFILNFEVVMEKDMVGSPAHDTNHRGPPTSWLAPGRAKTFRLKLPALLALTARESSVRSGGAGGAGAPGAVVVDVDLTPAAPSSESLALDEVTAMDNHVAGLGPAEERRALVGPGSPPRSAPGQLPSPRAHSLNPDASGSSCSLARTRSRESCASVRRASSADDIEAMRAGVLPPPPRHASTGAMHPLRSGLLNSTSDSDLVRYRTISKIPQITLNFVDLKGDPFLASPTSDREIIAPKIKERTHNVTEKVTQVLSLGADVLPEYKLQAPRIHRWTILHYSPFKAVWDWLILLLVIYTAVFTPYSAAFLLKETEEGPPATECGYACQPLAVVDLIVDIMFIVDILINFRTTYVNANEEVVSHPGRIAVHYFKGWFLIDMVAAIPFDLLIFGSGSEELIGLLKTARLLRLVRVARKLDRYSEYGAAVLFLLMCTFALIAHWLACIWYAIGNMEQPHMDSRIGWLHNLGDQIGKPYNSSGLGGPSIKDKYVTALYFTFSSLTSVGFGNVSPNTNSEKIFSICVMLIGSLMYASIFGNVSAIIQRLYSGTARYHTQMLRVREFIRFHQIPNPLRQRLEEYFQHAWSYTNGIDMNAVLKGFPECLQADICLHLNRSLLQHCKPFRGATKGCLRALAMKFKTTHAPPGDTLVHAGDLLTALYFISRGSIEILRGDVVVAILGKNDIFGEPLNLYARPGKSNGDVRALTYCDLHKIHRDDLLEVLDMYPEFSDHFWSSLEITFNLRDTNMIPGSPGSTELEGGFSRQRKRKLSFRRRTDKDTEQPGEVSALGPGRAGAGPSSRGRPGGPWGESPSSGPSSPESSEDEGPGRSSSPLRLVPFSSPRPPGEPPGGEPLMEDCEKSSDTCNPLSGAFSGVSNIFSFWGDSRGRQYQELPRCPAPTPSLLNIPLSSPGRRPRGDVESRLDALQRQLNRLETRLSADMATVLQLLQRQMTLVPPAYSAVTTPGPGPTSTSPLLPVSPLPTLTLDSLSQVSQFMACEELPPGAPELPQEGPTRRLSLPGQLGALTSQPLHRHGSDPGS

This assay has as its target human ether-à-go-go-related gene (hERG) potassium channel (human, UniProt Q12809). Nature of the assay: primary screen, population patch clamp on CHO cells stably expressing hERG; higher = less effect of the substance.
On to `CCOC(=O)c1ccccc1NC(=O)COC(=O)C1CCCC1`, for which the “hERG current change (%, negative = inhibition) at 10uM” value stood at -2.49%.
Consider `CCN(CC)C(=O)CSc1nc2c(sc(=S)n2Cc2ccco2)c(=O)n1-c1ccccc1`, for which the “hERG current change (%, negative = inhibition) at 10uM” value is -29.4%.
On to `COc1ccccc1CNS(=O)(=O)c1ccc2c(c1)NC(=O)CS2`, for which the “hERG current change (%, negative = inhibition) at 10uM” value was found to be -1.59%.
Next, `Cc1c(NC(=O)c2cc3nc(-c4ccc(Br)cc4)cc(C(F)(F)F)n3n2)c(=O)n(-c2ccccc2)n1C`: -33.9%.
Turning to `CCC1=NN2C(=N)/C(=C\c3cccn3-c3c(C)cccc3C)C(=O)N=C2S1`, the “hERG current change (%, negative = inhibition) at 10uM” value is listed as -79.4%.
The same measure for `COc1ccc(N2CCN(C(=O)c3ccc4c(c3)OCO4)CC2)cc1`: -21.7%; for `O=C(CN(Cc1ccco1)S(=O)(=O)c1cccs1)Nc1ccccc1C(F)(F)F`: -32.8%.
The same measure for `O=C(CN1CCCCC1)N1CCCc2ccccc21.O=C(O)C(=O)O`: 2.82%; for `Cc1c(C(=O)N2CCCCC2)c(S(=O)(=O)N2CCN(c3ccc(Cl)cc3)CC2)c(C)n1C`: -55.7%.
Next, `CCSc1nc2c(c(=O)n(C)c(=O)n2C)n1Cc1ccc(Cl)cc1`: -17.5%; `COc1nc(Nc2ccccc2)nc(OC)n1`: 5.84%.
Regarding `COc1ccccc1N1CCN(C(=O)c2cc(-c3cccs3)on2)CC1`, the “hERG current change (%, negative = inhibition) at 10uM” value is on record as -22.7%.
`O=C(NCc1ccncc1)/C(=C/c1cccc([N+](=O)[O-])c1)NC(=O)c1ccccc1`: the “hERG current change (%, negative = inhibition) at 10uM” value is -71%.
Next, `O=C(NCSc1ccnc(SCNC(=O)c2ccccc2)n1)c1ccccc1`: -28%.
The same measure for `CCCN1CCC(=O)N([C@H](CSc2ccccc2)c2ccccc2)CC1`: -77.2%.
The same measure for `CSc1ccc(-c2sc(Nc3ccccc3)n[n+]2-c2ccc(F)cc2)cc1.[Cl-]`: 1.55%; for `Cc1cc(C)nc(N2CCC(C(=O)NCc3ccccc3F)CC2)n1`: 27%; for `O=C(CCC1CCCC1)NCc1cccs1`: 13.9%.
Turning to `COCCNC(=O)CN1CCC(NC(=O)Nc2ccccc2)CC1`, the “hERG current change (%, negative = inhibition) at 10uM” value is on record as -8.21%.
For the molecule `O=C(NC1CCN(C(=S)NCc2ccco2)CC1)c1ccc(F)cc1`, the “hERG current change (%, negative = inhibition) at 10uM” value is on record as -51.6%.
For `Cl.c1ccc(C(OCCN2CCNCC2)c2ccccc2)cc1`, the “hERG current change (%, negative = inhibition) at 10uM” value came to -11.9%.
Next, `Cn1nc(C(F)(F)F)c(-c2ccc(Br)cc2)c1NC(=O)c1ccco1`: -63.5%; `COc1ccc(C(=O)N/C(=C\c2cn(S(=O)(=O)N(C)C)c3ccccc23)C(=O)N2CCN(C)CC2)cc1`: -50.8%; `Cc1ccc(CN2CCN(Cc3cnc(C)s3)CC2CCO)o1` (stereo not drawn): -1.95%.
Next, `COc1ccccc1OCCCCCCN1CCN(C)CC1.O=C(O)C(=O)O`: -5.83%; `COc1cc2nc(CN3CCN(C(c4ccccc4)c4ccccc4)CC3)[nH]c(=O)c2cc1OC`: 1.59%; `CCn1c(SCc2ccc(C(=O)Nc3nccs3)cc2)nnc1-c1ccc(N)cc1`: -22.2%.
The same measure for `O=S(=O)(Nc1cc(F)ccc1F)c1cccc2nonc12`: -83.6%; for `CCn1cnc2cc(NCc3cccs3)ccc21`: -15.9%; for `Cc1nc(N2CCN(C(=O)c3ccco3)CC2)c(C#N)c2c1CCCC2`: 3.21%.
In the case of `Cc1ccc(C(=O)N/C(=C\c2ccc(-c3ccccc3[N+](=O)[O-])o2)C(=O)NCCN(C)C)cc1`, the “hERG current change (%, negative = inhibition) at 10uM” value is recorded as -55.4%.
Next, `CC(C)NC(=O)C(=O)NCCN1CCN(S(=O)(=O)c2ccc(Cl)cc2)CC1`: -33.3%; `O=C(CCC(=O)N1CCOc2ccccc21)N1CCOCC1`: -5.85%.
Next, `COc1ccc(C)cc1NC(=O)C1CCN(C(=O)C2CC(=O)N(c3ccc(C)cc3)C2)CC1` (stereo not drawn): -23.1%; `O=C1OC(/C=C/c2ccccc2)=NC/1=C\c1cccnc1`: 19.4%; `COc1ccc(C(=O)CCC(=O)N2CCN(c3ccc([N+](=O)[O-])cc3)CC2)cc1`: -63.8%.
Next, `O=C(Nc1nnc(S(=O)(=O)N2CCOCC2)s1)c1ccccc1F`: 16.7%; `O=C(NCC(=O)N(CCc1ccccc1)C(C(=O)NC1CCCCC1)c1ccncc1)c1ccco1` (stereo not drawn): -54.6%; `CCOC(=O)N1CCN(c2ccc([N+](=O)[O-])cc2)CC1`: -59.4%.
Turning to `O=C(Cc1csc(-c2ccccc2)n1)NCc1ccco1`, the “hERG current change (%, negative = inhibition) at 10uM” value is -1.66%.
The same measure for `CC1CCN(Cc2ccc(NC(=O)C3CCN(c4nnc(-n5cccc5)s4)CC3)cc2)CC1`: 1.05%; for `COc1cccc(C(=O)N2CCC(n3nccc3NC(=O)CCOc3ccccc3)CC2)c1`: -0.0371%; for `COc1cccc(N2C(=O)C3CCCN3C2c2ccc(F)cc2)c1` (stereo not drawn): 6.88%.
Next, `CCN(CC)C(=O)C(=O)c1cccn1-c1ccc(C#N)cc1`: -18.8%; `Cc1ccc(-c2nc(Nc3cccc(O)c3)c3ccccc3n2)cc1`: 11.9%; `CCOc1ccc(NC(=S)NC(=O)c2cncc(Br)c2)cc1`: 10.1%.
The same measure for `CC1CCCCN1C(=O)c1c([N+](=O)[O-])cnn1C` (stereo not drawn): 18.7%.
As for `CCCN(Cc1ccccc1)C(=S)Nc1ccc(C(C)=O)cc1`, the “hERG current change (%, negative = inhibition) at 10uM” value is on record as -12.1%.
For `CCN(CC)S(=O)(=O)c1ccc(C)c(NC(=O)CN2CCN(C)CC2)c1.O=C(O)C(=O)O`, the “hERG current change (%, negative = inhibition) at 10uM” value is reported as -12.4%.
Next, `FC(F)(F)c1cccc(-c2cc(C3CCNCC3)[nH]n2)c1`: -44.3%.
Next, `CC(C)OC(=O)Cn1nnc(-c2ccccc2)n1`: 0.0206%; `Cn1c(=O)c2c(nc(CN3CCOCC3)n2CCc2ccccc2)n(C)c1=O`: 7.53%.
On to `CCCCN(CC)CCCNC(=S)Nc1ccc2nc(N3CCN(C)CC3)cc(C)c2c1`, for which the “hERG current change (%, negative = inhibition) at 10uM” value is reported as 5.19%.
Next, `COC(=O)c1c(NC(=O)C(=O)N2CCOCC2)sc2c1CCCC2`: 7.47%; `CC(C)(C)OC(=O)N1CCC(c2c(C(=O)N3CCN(C4CCCCC4)CC3)cnn2-c2ccc(F)cc2)CC1`: -55.5%.
Next, `Cc1ccc(NC(=O)[C@H](Cc2c[nH]c3ccccc23)NC(=O)[C@@H]2Cc3ccccc3CN2)c(C)c1`: -30.1%.
Next, `OCCc1ccc(-c2ccc(Cl)cc2)o1`: 7.65%; `CCOC(=O)C1CCCN(S(=O)(=O)c2cn(C)c(=O)n(C)c2=O)C1` (stereo not drawn): 12.8%.
On to `Cc1cccc(OCC(=O)NCC(=O)N/N=C/c2ccc(N(C)C)cc2)c1`, for which the “hERG current change (%, negative = inhibition) at 10uM” value came out at 0.0886%.
Turning to `O=C(NCCCN1CCCC1=O)C(=O)NCC1OCCCN1S(=O)(=O)c1cc(F)ccc1F` (stereo not drawn), the “hERG current change (%, negative = inhibition) at 10uM” value was 23.8%.
Next, `N=c1c2c(ncn1CCN1CCOCC1)Oc1ccc3ccccc3c1C2c1ccccc1` (stereo not drawn): -49.3%; `COc1ccc(N2CCN(CCNC(=O)Nc3ccc(Cl)cc3)CC2)cc1`: -60.7%.
The same measure for `C#CCOCCOCCOCCNc1nc(N2CCOCC2)nc(N2CCN(C(=O)[C@H]([C@@H](C)CC)n3cc(CCC[NH+]=C(N)N)nn3)CC2)n1.[Cl-]`: -0.117%.

The values are drawn from publication PMC4336329 (PLoS ONE, 2015).
